Among the data in PubChem BioAssay (NCI) are growth values, retold here.

Among the test systems are HCT-15 colon; HT29 colon; SNB-75 CNS; SNB-19 CNS; U251 CNS; PC-3 prostate; SK-MEL-5 melanoma; UACC-62 melanoma; LOX IMVI melanoma; SK-MEL-28 melanoma; SK-MEL-2 melanoma; EKVX NSCLC; SN12C renal; UO-31 renal; TK-10 renal; ACHN renal; CAKI-1 renal; MOLT-4 leukemia; A498 renal; CCRF-CEM leukemia.
What all share (test): NCI-60 one-dose screen, 48 h (100 = growth as untreated, 0 = no growth, -100 = all killed)
What all share (conditions): 10 µM unless noted

Structures are written as SMILES. About 83,000 compounds went through this panel and 20% of them were active in at least one assay; those are over-represented in the sample as a whole.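 Single-concentration screen, 48 h exposure, 96-well plates. Endpoint: percent growth. Below 10 = active.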 Unmarked numbers belong to inactive results. Calls of active or inactive are those of the source.

With `Cc1ccc(-c2cnc3sc(C(=O)NCCc4ccccc4)c(C)n23)cc1`, the growth in the test with HCT-15 colon was 97.9%; with HT29 colon it was 113%; in the test on SNB-75 CNS, 79.3%; with SNB-19 CNS it was 92.1%; in the test with U251 CNS, 95%; in the test with PC-3 prostate, 81.7%. Also, the growth in the test with SK-MEL-5 melanoma was 99.7%; with UACC-62 melanoma, 85.9%; in the test on LOX IMVI melanoma, 84.4%; in the test with SK-MEL-28 melanoma, 104%; with SK-MEL-2 melanoma, 108%; in the test on EKVX NSCLC, 86.8%. Besides, the growth in the test on SN12C renal was 93.2%; in the test with UO-31 renal, 75.1%; with TK-10 renal it was 139%; in the test on ACHN renal, 94.2%; in the test on CAKI-1 renal, 94.1%; in the test on MOLT-4 leukemia, 87%.
On to `CCCCn1c(=O)c(-c2cc(-c3ccc(Cl)cc3)nc(-c3ccc(Cl)cc3)c2)cc2cc(C)ccc21`, for which the growth in the test on HCT-15 colon was 101%; in the test with HT29 colon it was 101%; in the test with SNB-75 CNS, 98.5%; with SNB-19 CNS, 98.8%; in the test on U251 CNS, 106%; with PC-3 prostate it was 97.2%. Further, the growth in the test on SK-MEL-5 melanoma is 104%; in the test with UACC-62 melanoma, 89.7%; in the test on LOX IMVI melanoma, 98.5%; with SK-MEL-28 melanoma, 107%; with SK-MEL-2 melanoma, 118%; in the test with EKVX NSCLC it was 101%. Moreover, the growth with SN12C renal is 92.2%; with UO-31 renal, 86.2%; in the test with TK-10 renal it was 98.7%; in the test on ACHN renal, 107%; with A498 renal, 103%; with CCRF-CEM leukemia it was 101%. Moreover, in the test on MOLT-4 leukemia, the growth is 105%.
Consider `CCC(C)(c1cc(C(C)(C)C)c(O)c(C(C)(C)C)c1)c1cc(C(C)(C)C)c(O)c(C(C)(C)C)c1`, for which the growth is 105% with HCT-15 colon; 96.3% in the test on HT29 colon; 83.4% in the test on SNB-75 CNS; 104% with SNB-19 CNS; 98.6% in the test on U251 CNS; 101% with PC-3 prostate. In addition, the growth in the test with SK-MEL-5 melanoma is 100%; with UACC-62 melanoma it was 91.8%; in the test with LOX IMVI melanoma, 103%; in the test with SK-MEL-28 melanoma, 106%; in the test on SK-MEL-2 melanoma it was 96.2%; in the test with EKVX NSCLC, 107%. The growth was 101% with SN12C renal; 97.3% in the test on TK-10 renal; 101% in the test with ACHN renal; 94.2% in the test with CAKI-1 renal; 101% in the test on A498 renal; 98.9% in the test with CCRF-CEM leukemia. Moreover, in the test on MOLT-4 leukemia, the growth is 100%.
In the case of `CCCCn1c(-c2ccc(-c3nc(-c4ccc(Cl)cc4)no3)cc2)nc(-c2ccccc2)c1-c1ccccc1`, the growth is 77.2% in the test on HCT-15 colon; 90.2% with HT29 colon; 80.5% in the test on SNB-75 CNS; 83.5% in the test with SNB-19 CNS; 87% in the test on U251 CNS; 70.4% with PC-3 prostate. The growth in the test with SK-MEL-5 melanoma is 97.9%; with UACC-62 melanoma, 71.5%; in the test on LOX IMVI melanoma, 31.3%; in the test with SK-MEL-28 melanoma it was 90.8%; in the test on SK-MEL-2 melanoma, 103%; with EKVX NSCLC, -93.7% (active). The growth in the test with SN12C renal is 83.2%; in the test on UO-31 renal it was -5.33% (active); with TK-10 renal it was 126%; in the test with ACHN renal, 60.3%; in the test with A498 renal, 89.1%; in the test with MOLT-4 leukemia, 65.6%.
As for `Cc1ccc(-c2nc(N3CCN(C(=O)c4ccc(OC(F)(F)F)cc4)CC3)c3ccccc3n2)cc1`, the growth was 72.8% with HCT-15 colon; 88.9% in the test on HT29 colon; 76.2% in the test with SNB-75 CNS; 88.4% with SNB-19 CNS; 86.1% in the test on U251 CNS; 63.9% in the test on PC-3 prostate. Moreover, the growth in the test with SK-MEL-5 melanoma was 81.5%; with UACC-62 melanoma, 75.4%; with LOX IMVI melanoma, 89.4%; in the test with SK-MEL-28 melanoma it was 101%; in the test on SK-MEL-2 melanoma it was 102%; in the test on EKVX NSCLC, 88.5%. The growth is 90.5% in the test with SN12C renal; 53.7% in the test with UO-31 renal; 90.6% in the test with TK-10 renal; 89.5% in the test with ACHN renal; 69.8% in the test with CAKI-1 renal; 75.3% in the test on CCRF-CEM leukemia. In addition, the growth with MOLT-4 leukemia is 56.8%.
For `O=C(CCN1C(=O)/C(=C/c2ccc(O)cc2)SC1=S)Nc1ccccc1`, the growth in the test on HCT-15 colon was 90.8%; in the test with HT29 colon, 118%; in the test with SNB-75 CNS, 89.3%; with SNB-19 CNS it was 91.4%; in the test on U251 CNS, 92.7%; in the test with PC-3 prostate, 90.5%. In addition, the growth with SK-MEL-5 melanoma was 101%; in the test with UACC-62 melanoma, 81.6%; in the test on LOX IMVI melanoma, 97.6%; in the test on SK-MEL-28 melanoma, 97.3%; in the test with SK-MEL-2 melanoma it was 111%; in the test on EKVX NSCLC it was 100%. In addition, the growth in the test on SN12C renal is 87.6%; in the test with UO-31 renal, 67%; with TK-10 renal it was 102%; with ACHN renal, 92%; with A498 renal, 97.8%; with MOLT-4 leukemia, 85.5%.
Take `COc1ccc2[nH]c(-c3ccccc3)c(/C=C(\C#N)S(=O)(=O)c3ccccc3)c2c1`: the growth is 39.3% in the test on HCT-15 colon; 21% in the test on HT29 colon; 48.1% in the test with SNB-75 CNS; 63.2% in the test on SNB-19 CNS; 39% in the test with U251 CNS; 49.6% in the test on PC-3 prostate. The growth was 14.9% in the test with SK-MEL-5 melanoma; 42.1% in the test on UACC-62 melanoma; 61.2% in the test with LOX IMVI melanoma; 53.4% in the test on SK-MEL-28 melanoma; 87% in the test with SK-MEL-2 melanoma; 56.7% in the test on EKVX NSCLC. Moreover, the growth in the test with SN12C renal is 67%; in the test with UO-31 renal, 70.2%; in the test with TK-10 renal, 92.4%; in the test with ACHN renal, 71.6%; in the test on CAKI-1 renal, 76.6%; in the test on CCRF-CEM leukemia, 36.2%. For the same compound, in the test with MOLT-4 leukemia, the growth was 17.4%.
